# Hit rate of the full screen: of about 340,000 compounds, about 6,400 (1.9%) were called active. Roughly 4% stayed inconclusive and do not appear here. Calls follow the shape of the dose curve; as a rule, active = well fitted falling curve with a large enough effect; inconclusive = small, poorly fitted or top-dose-only effect; inactive = no such curve, though single readings can be large or run the other way. The entries come from a sample that favours actives as a whole. A call without a number means that no potency is given here.
# Biological target: ATP-dependent Clp protease proteolytic subunit (Bacillus subtilis (strain 168)) (UniProt P80244)
# Assay: qHTS Assay for Activators of ClpP; also: the source files actives as falling curves though it sought activators and does not explain the sign; nearly all actives have a fitted effect of over 65% in size
# Settings: purified B. subtilis ClpP, FRET peptide cleavage, 20 min; series mostly up to 57.5 µM
# Excerpt: The Clp protease proteolytic subunit (ClpP) is the core unit of the Clp complex belonging to the peptidase family S14 that hydrolyzes protein into small peptides in the presence of ATP and magnesium. It is ubiquitously expressed and is the major protease in bacteria. […] Unlike common antibiotics that simply interfere with the essential enzyme activity, ADEP binding activates the ClpP core in the absence of the regulatory Clp-ATPases leading to uncontrolled proteolysis and eventually cell death. Activators binding to the docking site on ClpP can also block formation of the ClpXP and ClpA/C-P holoenzyme complexes interfering with the normal biological functions of ClpP and thus have the potential to become new anti-microbials.
# To identify activators of ClpP, a FRET based quenching reversal assay was developed using a purified B. subtilis ClpP and a decapeptide substrate (FRET-FV). The FRET-FV is tagged with a fluorescent molecule amino benzoic acid (donor) at the N-terminus and a nitrotyrosine quencher (acceptor) at the C-terminus. FRET-FV cleaves upon activation of ClpP with ADEP treatement and reverses the quenching effect of the nitrotyrosine causing an increase in fluorescence emission signal at 430nm. This assay was used to screen the Molecular Libraries Small Molecule Repository (MLSMR).
# NIH Molecular Libraries Probe Production Centers Network [MLPCN]
# NIH Chemical Genomics Center [NCGC]
# Assay Submitter (PI): Michael Maurizi, National Cancer Institute
# Two and a half microL/well of purified enzyme solution (final concentrations 10 microg/mL B. subtilis ClpP in 100 mM Tris/HCl pH8, 100 mM KCl, 0.05% low protease BSA, 2.5% glycerol, 0.01% Tween-20 buffer) was dispensed into 1536-well assay plates (Greiner, black solid, medium-binding plates) with Aurora Discovery BioRAPTR Flying Reagent Dispenser (FRD, Beckton-Dickenson). Compound solution (23 nL) was transferred to the assay plate using Kalypsys pin tool equipped with a 1536-pin tool. […] FRET signals at time 0 and after 20 min room temperature incubation were obtained using the PerkinElmer Envision plate reader with 320nm excitation and 430nm emission filters. Delta FRET value (Time 20 - Time 0) was calculated and normalized to the delta FRET value of positive control ADEP (5.8 microM final concentration) and negative control DMSO and no enzyme wells.
# Potency is read from the fitted curve at half-maximal effect.
# ATP-dependent Clp protease proteolytic subunit (Bacillus subtilis (strain 168)), sequence (P80244 whole entry, looked up): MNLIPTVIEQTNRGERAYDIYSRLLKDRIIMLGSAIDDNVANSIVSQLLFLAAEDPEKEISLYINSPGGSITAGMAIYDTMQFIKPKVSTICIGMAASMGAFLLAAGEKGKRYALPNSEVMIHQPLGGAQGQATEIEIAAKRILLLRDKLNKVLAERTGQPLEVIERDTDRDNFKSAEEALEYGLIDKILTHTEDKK
row,Compound,Potency
1,Cc1cccc(-n2c(C)nc3cc(C(=O)N4CCC5(CC4)OCCO5)ccc32)c1,inactive
2,COc1ccc(NC(=O)N2CCC3(CC2)OCCO3)c(OC)c1,inactive
3,Cc1ccc(Cn2c(C)c3cnn(CC(=O)N4CCC5(CC4)OCCO5)c(=O)c3c2C)cc1,inactive
4,O=C(O)/C=C/c1ccc2c(c1)OCO2,inactive
5,COc1ccc(S(=O)(=O)NCc2ccc(C(=O)N3CCC4(CC3)OCCO4)cc2)cc1,inactive
6,COc1cc(C(=O)N2Cc3ccc(Br)cc3-n3nncc3C2)cc(OC)c1OC,inactive
7,COC(=O)C[C@H]1CC[C@H]2NC[C@@H](O)COC[C@@H]2O1,inactive
8,c1ccc(N2Cc3ccccc3-n3nncc3C2)nc1,inactive
9,COc1cc([C@@H]2c3cc4c(cc3[C@H](OC(C)=O)[C@H]3COC(=O)[C@H]23)OCO4)cc(OC)c1OC,inactive
10,O=C(c1cc(S(=O)(=O)N2CCOCC2)ccc1F)N1CCC2(CC1)OCCO2,inactive
11,c1cc2c(cc1C1OCC3C(c4ccc5c(c4)OCO5)OCC13)OCO2 (centres undefined),inactive
12,CCOC(=O)[C@]12Cc3cc(OC)ccc3[C@H]1N(C(C)C)C(=O)c1ccccc12,inactive
13,O=C(NCC1=C(c2ccc3ccccc3c2)C[C@@H]2CC[C@H]1N2Cc1ccco1)c1cccs1,inactive
14,CCOC(=O)c1c(N)n(CCN2CCOCC2)c2nc3ccccc3nc12,25.1 µM (active)
15,S=C(NCCc1ccccc1)N1Cc2cc(N3CCOCC3)ccc2-n2nncc2C1,inactive
16,COC1C(O)C(C)OC(OC2CCC3(C=O)C(CCC4C3CCC3(C)C(C5=CC(=O)OC5)CCC43O)C2)C1O (centres undefined),inactive
17,COc1ccc(-c2nc(CS(=O)CC(=O)N3CCC4(CC3)OCCO4)c(C)o2)cc1 (centres undefined),31.6 µM (active)
18,CCOc1ccc(-c2cc(C)n3nc(C(=O)Nc4ccc(C)c(C)c4)cc3n2)cc1,3.55 µM (active)
19,Cc1nc2nc(C)c(CCC(=O)N3CCC4(CC3)OCCO4)c(C)n2n1,inactive
20,CCN1CCN(C(=O)Cc2coc3cc(C)cc(C)c23)CC1,inactive
21,C[C@H]1CN([C@@H](C)CO)C(=O)CCCn2nncc2CO[C@H]1CN(C)C(=O)Oc1cccc2ccccc12,inactive
22,Cc1ccc(-c2cc(C(=O)N3CCC4(CC3)OCCO4)no2)cc1,inactive

row,Compound,Potency
1,CN1CCN(C(=S)SCC(=O)Nc2ccc(Cl)cc2C(=O)c2ccccc2)CC1,inactive
2,COC(=O)C1=C(c2ccccc2)C[C@@H]2CC[C@H]1N2C(=O)NCc1ccco1,inactive
3,COc1ccc(NC(=O)N2Cc3ccccc3-n3nncc3C2)cc1,inactive
4,O=P(OC1=CCCCC1)(c1ccccc1)c1ccccc1,inactive
5,Cc1ncoc1C(=O)NCC1=C(c2cccc3ccccc23)C[C@@H]2CC[C@H]1N2Cc1ccco1,inactive
6,O=C(c1ccccc1[N+](=O)[O-])N1CCC2(CC1)OCCO2,inactive
7,CCOC(=O)c1cccc(C2=C(CNC(=O)c3ccncc3)[C@H]3CC[C@@H](C2)N3Cc2ccccc2)c1,inactive
8,O=C(c1cc2nc(-c3ccccc3)cc(-c3ccccc3)n2n1)N1CCC2(CC1)OCCO2,35.5 µM (active)
9,COC(=O)C1=C(c2ccc(OCc3ccccc3)cc2)C[C@@H]2CC[C@H]1N2C(=O)NCc1ccc(Cl)cc1,inactive
10,CCOC(=O)[C@]12Cc3ccccc3[C@H]1N(C1CCCCC1)C(=O)c1cc(OC)ccc12,inactive
11,C[C@H]1CN([C@@H](C)CO)C(=O)CCCn2nncc2CO[C@H]1CN(C)C(=O)Oc1ccccc1,inactive
12,COc1cc(Cn2c(N)c(C(=O)NCc3ccco3)c3nc4ccccc4nc32)cc(OC)c1OC,28.2 µM (active)
13,CC(=CCOc1ccc2ccc(=O)oc2c1)C1=CC(=O)C(C)(C)O1,inactive
14,CN(C)C(=O)Oc1ccc2c(c1)O/C(=C\c1ccccc1)C2=O,inactive
15,CSCCC(c1nnnn1C(C)(C)C)N1CCC(n2c(=O)[nH]c3ccccc32)CC1 (centres undefined),inactive
16,CCC(C)(O)C(=O)OC1C(=O)OC2CC3C(C)=CC(=O)C(O)C3(C)C3C4(O)OCC23C1C(C)C4O (centres undefined),inactive
17,COc1ccc(C2C=C(C)Oc3c2c(=O)oc2ccccc32)cc1OC (centres undefined),inactive
18,CC/C(=N\NC(=O)c1ccccc1O)c1c(O)n(Cc2ccccc2)c(=O)[nH]c1=O,inactive
19,O=c1c2ccccc2[nH]c(=S)n1-c1cccc(Cl)c1,inactive
20,O=c1[nH]c2ccccc2n1C1CCN(C(c2ccccc2)c2nnnn2Cc2ccccc2)CC1 (centres undefined),inactive
21,O=C(Nc1ccc(Cl)cc1C(=O)c1ccccc1)c1cc(Cl)cc(Cl)c1,inactive
22,Fc1ccc(C2N3CCCN23)cc1 (centres undefined),28.2 µM (active)

row,Compound,Potency
1,COC(=O)COc1cc(C)cc2oc(=O)c3c(c12)CCCC3,inactive
2,O=C(NC1CCCCC1)N1Cc2cc(N3CCCCC3)ccc2-n2nncc2C1,inactive
3,CC(C(=O)Nc1ccc(Cl)cc1Cl)N1CC=C(c2ccccc2)CC1 (centres undefined),28.2 µM (active)
4,ClCCN(CCCl)c1ccc(C=Nc2ccc(/C=C/c3ccnc4ccccc34)cc2)cc1,inactive
5,O=C(c1cc(-c2ccncc2)nc2ccccc12)N1CCC2(CC1)OCCO2,28.2 µM (active)
6,COc1cccc(C(c2nnnn2-c2ccc3c(c2)OCCO3)N2CCC3(CC2)C(=O)NCN3c2ccccc2)c1OC (centres undefined),inactive
7,CCOC(=O)c1c(-c2ccccc2)oc2ccc(OC(=O)N(C)C)cc12,3.16 µM (active)
8,CCn1cc(CN2CCCC(C(=O)c3cccc(C(F)(F)F)c3)C2)cn1 (centres undefined),inactive
9,Cc1cc(OCc2cc(C(=O)O)oc2C)c2c3c(c(=O)oc2c1)CCCC3,28.2 µM (active)
10,CN(C)C(=O)Oc1ccc(OCc2cccc[n+]2C)cc1,inactive
11,COc1ccc(-n2nnnc2C(c2cccc3ccccc23)N2CCC(n3c(=O)[nH]c4ccccc43)CC2)cc1 (centres undefined),inactive
12,CCOC(=O)c1c(N)n(Cc2ccccc2)c2nc3ccccc3nc12,28.2 µM (active)
13,CC(=O)OC1C2(CC3N4C(=O)C5(CO)SSC4(CC31O)C(=O)N5C)OC(C)C(C)(C)C2=O (centres undefined),inactive
14,CCN(CC)CCOC(=O)c1cc2cc(COC)ccc2o1,28.2 µM (active)
15,CC(=O)NCC1=C(c2ccc3ccccc3c2)C[C@@H]2CC[C@H]1N2Cc1ccco1,inactive
16,O=C(CCCn1c(=O)[nH]c2cc(Cl)ccc2c1=O)N1CCC2(CC1)OCCO2,28.2 µM (active)
17,CC1C(=O)OC2CCN3CC=C(COC(=O)C(C)(O)C1(C)O)C23 (centres undefined),inactive
18,COC(=O)C1=C(c2ccc(OCc3ccccc3)cc2)C[C@@H]2CC[C@H]1N2C(=O)NCc1cccc(F)c1,inactive
19,O=c1[nH]c2ccccc2n1C1CCN(C(c2ccnc3ccccc23)c2nnnn2Cc2ccccc2)CC1 (centres undefined),inactive
20,CCOc1ccc(CNC(=O)c2cccc(Nc3nc4ccccc4n4nnnc34)c2)cc1OC,inactive
